Inconclusive results are not listed. Active and inactive are the calls of the source. Calls come from the whole dose curve; as a rule, active = well fitted cell-killing curve with a large enough effect; inconclusive = small, poorly fitted or top-dose-only effect, or effect the other way; inactive = no such curve, though single readings can be large or run the other way.

Drawing on PubChem BioAssay (NCATS), this text covers Potency and viability (% of DMSO) for 25 compounds.

Assay [1] in a line: Quantitative High-Throughput drug screen in 47 multiple myeloma cell lines against the NCATS MIPE library collection: FR4_PLB cell viability assay (AID 1918924; note: nearly all actives have a fitted effect of over 35% in size). The essentials:
(§1)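 Relative luminescence from CellTiter-Glo served as the viability signal, referenced to DMSO-treated (100%) and cell-free medium (0%) controls. Treatment lasted 48 hours at 37C with 500 cells per well.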

Assay [2] in a line: Quantitative High-Throughput drug screen in 47 multiple myeloma cell lines against the NCATS MIPE library collection: EJM_DSMZ cell viability assay (AID 1918926; note: nearly all actives have a fitted effect of over 30% in size). The essentials: as §1
Assay [3] can be described thus: Quantitative High-Throughput drug screen in 47 multiple myeloma cell lines against the NCATS MIPE library collection: AMO1_DSMZ cell viability assay (AID 1918927; note: nearly all actives have a fitted effect of over 30% in size). The essentials: as §1
Assay [4] can be described thus: Quantitative High-Throughput drug screen in 47 multiple myeloma cell lines against the NCATS MIPE library collection: ARD_JJKsccE7 cell viability assay (AID 1918929;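 for viability: 100% = DMSO-only wells and 0% = media-only wells without cells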). A digest of the protocol: as §1
Assay [5] can be described thus: Quantitative High-Throughput drug screen in 47 multiple myeloma cell lines against the NCATS MIPE library collection: Karpas620_DSMZ cell viability assay (AID 1918959).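 For viability (% of DMSO): 100% = DMSO-only wells and 0% = cell-free media-only wells.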 Note: nearly all actives have a fitted effect of over 30% in size. A digest of the protocol: as §1
Assay [6] in a line: Quantitative High-Throughput drug screen in 47 multiple myeloma cell lines against the NCATS MIPE library collection: KMM1_JCRB cell viability assay (AID 1918960). Note: nearly all actives have a fitted effect of over 30% in size. The essentials: (§2)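 Each line was plated at 500 cells/well and treated 48 h with library drugs. Viability came from CellTiter-Glo luminescence relative to DMSO and cell-free medium controls.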
A short description of assay [7]: Quantitative High-Throughput drug screen in 47 multiple myeloma cell lines against the NCATS MIPE library collection: ARP1_JJKsccF8 cell viability assay (AID 1918928; note: nearly all actives have a fitted effect of over 40% in size). A digest of the protocol: as §2
Assay [8] is described as follows: Quantitative High-Throughput drug screen in 47 multiple myeloma cell lines against the NCATS MIPE library collection: Karpas417_ECACC cell viability assay (AID 1918961).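 For viability (% of DMSO): 100% = DMSO only wells and 0% = media only wells without cells.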 Conditions: Karpas417 myeloma viability, CellTiter-Glo ATP luminescence, 48 h; viability (% of DMSO): at 45.8 µM (top of the series). A digest of the protocol: as §1
Potency is the fitted concentration of half-maximal effect.

Consider `CC=C(C(=CC)c1ccc(O)cc1)c1ccc(O)cc1`, for which the Potency in assay [1] was 20.9 µM (active); in assay [3], 16.6 µM (active); in assay [4] it was 23.5 µM (active); in assay [5], 16.6 µM (active); in assay [6] it was 20.9 µM (active). The Potency entry in assay [2] is “inactive”.
Consider `CCNC(=O)Nc1ccc(Oc2ncnc(N)c2C=NOC)cc1Cl`, for which the Potency in assay [1] is 3.72 µM (active); in assay [3], 2.96 µM (active); in assay [7] it was 20.9 µM (active); in assay [4], 5.9 µM (active); in assay [5] it was 4.69 µM (active); in assay [6], 4.69 µM (active).
Turning to `CSc1cccc(Nc2ncc3cc(-c4c(Cl)cccc4Cl)c(=O)n(C)c3n2)c1`, the Potency in assay [1] is 0.372 µM (active); in assay [2], 6.62 µM (active); in assay [7], 1.87 µM (active); in assay [6], 0.059 µM (active); in assay [8], 0.0264 µM (active).
For `NCc1c[nH]c(=S)n1[C@H]1CCc2c(F)cc(F)cc2C1`, the Potency in assay [1] was 14.8 µM (active); in assay [3], 20.9 µM (active); in assay [7], 18.7 µM (active); in assay [4], 26.4 µM (active).
As for `CC(C)c1c(C(=O)Nc2ccccc2)c(-c2ccccc2)c(-c2ccc(F)cc2)n1CC[C@H](O)C[C@@H](O)CC(=O)O`, the Potency in assay [1] is 14.8 µM (active); in assay [7] it was 18.7 µM (active). The Potency result in assay [3] was “inactive”.
For the compound `C[C@@H]1[C@H](C)CC[C@]2(C(=O)O)CC[C@]3(C)C(=CC[C@@H]4[C@@]5(C)CC[C@H](O)C(C)(C)[C@H]5CC[C@]43C)[C@@H]12`, the Potency in assay [1] and in assay [7] was 42.9 µM (active) throughout. The Potency result in assay [3], in assay [4], in assay [5] and in assay [6] was “inactive” each time.
For `Nc1ccn([C@@H]2O[C@H](CO)[C@@H](O)[C@H]2O)c(=O)n1`, the Potency entry in assay [1], in assay [2] and in assay [6] was “inactive” throughout.
On to `O=C(NCCCCN1CCOCC1)c1cc2ccccc2o1`, for which the Potency result in assay [1], in assay [2], in assay [7], in assay [5] and in assay [6] was “inactive” in each case. Besides, in assay [8], the viability (% of DMSO) was 159% (active).
`CC(C)C[C@@H](N)[C@H](O)C(=O)N[C@H](C(=O)N[C@H](C(=O)N[C@@H](CC(=O)O)C(=O)O)C(C)C)C(C)C`: the Potency entry in assay [1], in assay [2], in assay [3], in assay [7], in assay [5] and in assay [6] was “inactive” in each case. In addition, in assay [8], the Potency entry was “inactive”.
On to `CCNC(=O)[C@H]1O[C@@H](n2cnc3c(N)nc(NCCc4ccc(CCC(=O)O)cc4)nc32)[C@H](O)[C@H]1O`, for which the Potency entry in assay [1], in assay [4], in assay [5] and in assay [6] was “inactive” throughout. The Potency in assay [2] is 0.0332 µM (active); in assay [3], 0.105 µM (active); in assay [8], 0.0296 µM (active).
As to `COC(=O)Nc1ccc(-c2nc(N3CCOCC3)c3cnn(C4CCN(C(=O)OC)CC4)c3n2)cc1`, the Potency in assay [1] was 1.05 µM (active); in assay [2] it was 6.62 µM (active); in assay [7] it was 0.662 µM (active); in assay [4], 0.526 µM (active); in assay [6], 0.469 µM (active); in assay [8], 0.059 µM (active).
Consider `OCCn1cc(-c2ccc3c(c2)CCC3=NO)c(-c2ccncc2)n1`, for which the Potency result in assay [1], in assay [2] and in assay [7] was “inactive” throughout. In addition, the Potency was 13.2 µM (active) in assay [4] and 8.33 µM (active) in assay [8].
For `CCCCC(C)(C)[C@H](O)C=C[C@H]1[C@H](O)CC(=O)[C@H]1CC=CCCCC(=O)O`, the Potency result in assay [1], in assay [4] and in assay [5] was “inactive” in each case. Moreover, the Potency in assay [2] was 5.9 µM (active); in assay [7] it was 23.5 µM (active).
As for `CC[C@]1(O)C[C@H]2CN(CCC3=c4ccccc4=N[C]3[C@@](C(=O)OC)(c3cc4c(cc3OC)N(C)[C@H]3[C@@](O)(C(N)=O)[C@H](O)[C@]5(CC)C=CCN6CC[C@]43[C@@H]65)C2)C1`, in assay [1], the Potency entry is “inactive”. For the same compound, the Potency in assay [3] is 0.833 µM (active); in assay [7], 0.0105 µM (active); in assay [4], 0.118 µM (active); in assay [6], 0.105 µM (active).
On to `C[C@@H](O[C@H]1OCCN(Cc2n[nH]c(=O)[nH]2)[C@@H]1c1ccc(F)cc1)c1cc(C(F)(F)F)cc(C(F)(F)F)c1`, for which the Potency in assay [1] was 29.6 µM (active); in assay [3] it was 5.9 µM (active); in assay [7], 26.4 µM (active); in assay [5], 7.43 µM (active). Moreover, the Potency entry in assay [4] is “inactive”.
For `NC[C@H]1O[C@H](O[C@@H]2[C@@H](O)[C@@H](O[C@H]3O[C@H](CO)[C@@H](O)[C@H](N)[C@@H]3O)[C@H](N)C[C@@H]2N)[C@H](O)[C@@H](O)[C@H]1O`, the Potency entry in assay [1], in assay [2], in assay [3], in assay [4], in assay [5] and in assay [6] was “inactive” throughout.
For `C=C1c2cccc(O)c2C(O)=C2C(=O)[C@@]3(O)C(O)=C(C(N)=O)C(=O)[C@@H](N(C)C)[C@@H]3[C@@H](O)[C@H]12`, the Potency is 16.6 µM (active) in assay [1], 9.35 µM (active) in assay [2] and 23.5 µM (active) in assay [7]. Besides, the Potency entry in assay [3] and in assay [6] was “inactive” each time.
`CN1CC(=O)NC1=NC(=O)Nc1cccc(Cl)c1`: the Potency is 20.9 µM (active) in assay [1], 20.9 µM (active) in assay [7], 5.26 µM (active) in assay [5] and 4.69 µM (active) in assay [6]. For the same compound, the Potency entry in assay [3] is “inactive”.
For `COc1ccc(C=CC(=O)Nc2ccccc2C(=O)O)cc1OC`, the Potency entry in assay [1], in assay [2], in assay [4], in assay [5] and in assay [6] was “inactive” throughout.
Take `COc1ccc(-c2oc3c(CC=C(C)C)c(O)cc(O)c3c(=O)c2O)cc1`: the Potency in assay [1] was 20.9 µM (active); in assay [2], 18.7 µM (active). Further, the Potency entry in assay [4], in assay [5] and in assay [6] was “inactive” in each case.
With `O=C(O)c1ccc(O)c2ncc(N3CCOCC3)cc12`, the Potency entry in assay [1] and in assay [2] was “inactive” throughout. Besides, the Potency in assay [3] is 20.9 µM (active); in assay [5] it was 18.7 µM (active).
Consider `O=C1Nc2ccc(I)cc2C1=Cc1cc(Br)c(O)c(Br)c1`, for which the Potency result in assay [1] and in assay [2] was “inactive” each time. Also, the Potency is 16.6 µM (active) in assay [3] and 14.8 µM (active) in assay [5].
Consider `N#Cc1c(N(CC(=O)O)CC(=O)O)sc(C(=O)O)c1CC(=O)O`, for which the Potency result in assay [1], in assay [2] and in assay [8] was “inactive” each time. In assay [3], the Potency was 8.33 µM (active).
For `CN1C(=O)C[C@H](C(=O)N[C@@H](Cc2cnc[nH]2)C(=O)N2CCC[C@@H]2C(N)=O)NC1=O`, the Potency result in assay [1], in assay [2], in assay [4] and in assay [5] was “inactive” each time.
For `CCC[C@H](N[C@@H](C)C(=O)N1[C@@H]2CCCC[C@H]2C[C@H]1C(=O)O)C(=O)OCC`, the Potency entry in assay [1], in assay [2], in assay [7] and in assay [5] was “inactive” each time.
